# Experimental data: PubChem BioAssay AID485317 (Broad Institute, 2010)
# Several values for one entry are separate records, joined by “and”; a condition that tells them apart may be missing. Identical values can stand only once. In all, about 290,000 compounds went through this assay and about 11,000 (3.8%) were called active.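 Rule for the calls: active = mean replicate inhibition above about 79%, with every replicate also reaching it (limit read from the data); inconclusive = only one of the two criteria met; inactive = mean below limit and not every replicate reaching it.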 Many of the other results were omitted from the sample, so actives are more common in it than they were. Some structures have more than one record in an assay (separate samples or runs), and their calls can disagree.
# Target: FAD-linked sulfhydryl oxidase ALR (Homo sapiens) (UniProt P55789)
# Sequence (P55789 whole entry, looked up): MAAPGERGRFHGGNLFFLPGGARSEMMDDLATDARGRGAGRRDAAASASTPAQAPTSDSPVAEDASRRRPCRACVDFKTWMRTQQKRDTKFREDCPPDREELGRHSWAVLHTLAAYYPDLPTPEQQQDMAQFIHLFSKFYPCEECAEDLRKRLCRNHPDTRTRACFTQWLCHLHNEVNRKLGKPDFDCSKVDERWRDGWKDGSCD
# Test: ALR-catalysed DTT oxidation blockers – biochemical, H2O2 detection, HRP-luminol luminescence, single point, primary screen (AID 485317)
# Conditions: purified ALR, stronger effect = higher value, concentration not given here
row,Compound,inhibition
1,CC(C)(C)Nc1c(-c2cccs2)nc2ccccn12,98.7% (active)
2,Cc1ccc(-c2nc(CS(=O)CC(=O)NC3CCCC3)c(C)o2)cc1 (stereo unspecified),99.1% (active)
3,CCCCn1c(N)c(N(CC(C)C)C(=O)c2cccc(S(=O)(=O)N3CC(C)OC(C)C3)c2)c(=O)[nH]c1=O (stereo unspecified),-2.1% (inactive)
4,Cc1ccc2nnn(Cc3cccc(C(C)(C)C)c3O)c2c1,14.7% (inactive)
5,O=c1cc(CCl)nc2scc(-c3ccccc3)n12,60.8% (inactive)
6,COC(=O)C1CCN(C(=O)COC(=O)c2cc(S(=O)(=O)N3CCOCC3)ccc2C)CC1,-15.3% (inactive)
7,COc1ccc(C(=O)CSc2n[nH]c(N)n2)cc1,-11% (inactive)
8,Cc1cccc(NC(=O)CSc2nc3c(c(=O)[nH]2)CCCC3)c1C,-5.33% (inactive)
9,O=C(CNC(=O)C1COc2ccccc2O1)N/N=C/c1cc(Br)c(O)c(Br)c1 (stereo unspecified),66.1% (inactive)
10,O=C(COC(=O)COc1cc(Cl)c(Cl)cc1Cl)NC1CC1,-25.6% (inactive)
11,Cc1c(NC(=O)CSc2nnc(-c3cccnc3)n2N)c(=O)n(-c2ccccc2)n1C,1.09% (inactive)
12,COc1ccc(N2CCN(Cc3nnc(-c4ccccc4)o3)CC2)cc1,35.1% (inactive)
13,CC(C)(C)OC(=O)N[C@H](C(=O)OC(C)(C)C)c1ccc(Br)cc1,-0.888% (inactive)
14,CCCCN(C(=O)CCNC(=O)NC12CC3CC(CC(C3)C1)C2)c1c(N)n(CCCC)c(=O)[nH]c1=O,-9.44% (inactive)
15,O=C(N/N=C/c1cc(Br)c(O)c([N+](=O)[O-])c1)C(O)(c1ccccc1)c1ccccc1,14% (inactive)
16,Nc1ccc(-c2nnc(-c3ccccc3)o2)cc1,36.1% (inactive)
17,O=C(O)c1ccccc1NC(=O)c1ccccc1-c1ccccc1C(=O)O,-5.64% (inactive)
18,COC(=O)c1ccc(COC(=O)CNC(=O)c2cccc(OC)c2)o1,0.754% (inactive)
19,C/C(CC(=O)Nc1cccc(C(F)(F)F)c1)=N\NC(=O)C(=O)NCC(C)C,-10.3% (inactive)
20,O=C(O)Cc1ccc(NCc2ccccc2Cl)cc1,97.2% (active)
21,Cc1ccc(CS(=O)(=O)c2ncc(Cl)c(C(=O)Nc3nnc(C)s3)n2)cc1,97.5% (active)
22,CC1C(=O)N2CCCc3cc(S(=O)(=O)NCc4ccc(F)cc4)cc1c32 (stereo unspecified),2.55% (inactive)
23,CCOC(=O)C1=C(COC(=O)[C@H](C)NS(=O)(=O)c2ccccc2F)NC(=O)NC1C (stereo partly specified),-1.62% (inactive)

row,Compound,inhibition
1,CC(C)CC1(C)NC(=O)N(CC(=O)Nc2ccc3c(c2)OCCO3)C1=O (stereo unspecified),4.51% (inactive)
2,COc1ccccc1CNS(=O)(=O)c1cc2c3c(c1)CCC(=O)N3CCC2,-0.847% (inactive)
3,O=C1CSC(=S)N1c1ccc(Cl)c(Cl)c1,38.1% (inactive)
4,CCOCc1c(C(=O)N2CCN(Cc3ccc(Br)s3)CC2)oc2ccccc12,1.34% (inactive)
5,CCOC(=O)C1CCN(S(=O)(=O)c2ccc3c(c2)N(C(C)=O)CCO3)CC1,25.7% (inactive)
6,CCOc1cc(/C=C(\C#N)c2nc(-c3cccs3)c(NC(C)=O)s2)ccc1O,-22.4% (inactive)
7,O=C(OCC(=O)N1CCCCCC1)c1ccc(Cl)nc1,8.08% (inactive)
8,COc1c(O)cc2oc(-c3ccc(O)c(O)c3)cc(=O)c2c1O,99% (active)
9,Cc1nc(SCC(=O)NC2CCCCC2C)c(C#N)c(C)c1C (stereo unspecified),-0.312% (inactive)
10,COc1ccc(N=Nc2ccc(O)c(P(=O)(c3ccccc3)c3ccccc3)c2)cc1,-4.29% (inactive)
11,Cc1c(C(=O)NNC(=O)c2ccncc2)oc2ccccc12,2.8% (inactive)
12,C=CCC(NCCCO)c1cccc(OC)c1OC (stereo unspecified),99.7% (active)
13,CCn1c(SCC(=O)Nc2ccc(Br)cc2)nc2sc3c(c2c1=O)CCN(C)C3,99% (active)
14,CCNC(=O)c1cccc(NC(=O)C2CC(=O)N(CCc3ccccc3)C2)c1 (stereo unspecified),-0.0795% (inactive)
15,CCCc1cc(-c2n[nH]c(=S)n2CC)c2ccccc2n1,-9.51% (inactive)
16,CCc1cccc(NC(=O)COC(=O)C2CCN(c3ccc(C(F)(F)F)cn3)CC2)c1,-1.14% (inactive)
17,CCOc1cc(/C=C2\C(=N)N3N=C(C)SC3=NC2=O)ccc1OCCOc1ccccc1,-3.65% (inactive)
18,CC(=O)c1ccc(NC(=O)c2sc3nc4n(c(=O)c3c2C)CCCCC4)cc1,-6.68% (inactive)
19,CN(C)c1ccc(-n2cccc2/C=C2/SC(=Nc3ccc(F)cc3)NC2=O)cc1,-13.8% (inactive)
20,O=C(COC(=O)Cc1ccccc1F)NNC(=O)c1ccc(Cl)cc1,0.881% (inactive)
21,O=C(Cn1c[n+](CC(=O)c2ccc([N+](=O)[O-])cc2)cn1)c1ccc([N+](=O)[O-])cc1,-22% (inactive) and 98.8% (active)
22,NS(=O)(=O)c1ccc(NC(=O)COC(=O)c2c3c(nc4ccccc24)/C(=C\c2ccc4c(c2)OCO4)CCC3)cc1,-36% (inactive)
23,CC[C@@]12C(=O)N(c3ccccc3)C(=O)N1[C@H](c1ccc(Br)cc1)[C@@H]1C(=O)N(C(C)(C)C)C(=O)[C@@H]12,-9.54% (inactive)

row,Compound,inhibition
1,COc1ccc(C(=O)Nc2cccc(NC(=O)c3ccc(OC)cc3OC)n2)c(OC)c1,-5.93% (inactive)
2,CC(C)(C)OC(=O)C[C@@H]1C/C=C\C[C@@H](CC(=O)N[C@H](CO)Cc2ccccc2)C(=O)NCCOC1=O,1.41% (inactive)
3,COc1ccc(C2=NN(C(=O)CSc3nnnn3C)C(c3ccco3)C2)cc1 (stereo unspecified),3.36% (inactive)
4,CCCCN(C1CCS(=O)(=O)C1)S(=O)(=O)c1ccc(C(C)C)cc1 (stereo unspecified),-1.06% (inactive)
5,COCCn1c(C)cc(C(=O)CN2c3cccc4cccc(c34)S2(=O)=O)c1C,-28.9% (inactive)
6,Cc1ccc(-c2nc(CSCC(=O)NC3CCN(Cc4ccccc4)CC3)c(C)o2)cc1,99.5% (active)
7,N#CCc1c(C#N)c(N)nc(N2CCCC2)c1C#N,6.64% (inactive)
8,Cc1cc(NC(=O)COc2ccc([N+](=O)[O-])cc2)no1,8.23% (inactive)
9,CCOc1ccc(CCNC(=O)C2=C(C)C(=O)OC23CCC(C)CC3)cc1OCC (stereo unspecified),-1.93% (inactive)
10,COc1ccc(NC(=O)CSc2nnc(Cc3ccccc3)c(=O)n2N)cc1,98.6% (active)
11,CCN1C(=O)c2cccc3c(S(=O)(=O)Nc4ccccc4O)ccc1c23,-28.9% (inactive)
12,COc1ccc(N2CCN(S(=O)(=O)c3ccc4c(c3)N(C(C)=O)CCO4)CC2)cc1,89.8% (active)
13,CCOc1ccc(-c2ccc(SCC(=O)N3CCOCC3)nn2)cc1,-5.59% (inactive)
14,Clc1ccc(CN2CCN(/N=C/c3cccnc3)CC2)cc1,14.2% (inactive)
15,COc1ccc(Cl)cc1NC(=O)CN(C)C(=O)c1cc2ccccc2cc1OC,-4.22% (inactive)
16,CCCCOC(=O)CNc1nnc(SCC(=O)OCC)[nH]c1=O,100% (active)
17,Nn1c(SCC(=O)Nc2ccc3c(c2)CCC3)nnc1C1CC1,98.6% (active)
18,COc1ccc(Cl)cc1C(=O)OCC(=O)NCc1cccs1,-0.428% (inactive)
19,CC(C)(C)OC(=O)Nc1ccc([C@@H](NC(=O)OC(C)(C)C)C(=O)OC(C)(C)C)cc1,2.09% (inactive)
20,S=c1[nH]nc(/C=C/c2ccccc2)o1,83.4% (active)
21,CC(C)(C)N1CC(c2nc3ccccc3n2Cc2ccc(F)cc2)CC1=O (stereo unspecified),-2.5% (inactive)
22,Cc1cc(-c2cccs2)nc(-n2cccc2)n1,23.5% (inactive)
23,CCN(C[C@H]1N[C@@](CC)(C(=O)OC)[C@H]2C(=O)N(Cc3ccccc3)C(=O)[C@@H]12)S(=O)(=O)c1ccc(C(F)(F)F)cc1,17.3% (inactive)

row,Compound,inhibition
1,Cc1csc(=NC(=O)c2ccccc2)n1CCO,99% (active)
2,FC(F)(F)c1nc2ccccc2nc1N/N=C/c1ccc(Cl)cc1,-14.4% (inactive)
3,COc1ccc(OCC(=O)Nc2ccc(N3CCC(C)CC3)cc2)cc1,1.79% (inactive)
4,COc1cc(C=O)c(Br)cc1OCC(=O)NCc1ccccc1,-3.31% (inactive)
5,CCN(c1ccccc1)S(=O)(=O)c1ccc(C(=O)Nc2ccccc2OC)cc1,2.02% (inactive)
6,COc1ccccc1NC(=O)COC(=O)CNC(=O)C1CCCCC1,-0.565% (inactive)
7,Cc1ccc(SC(=O)COc2ccc(C)c(C)c2)cc1,98.5% (active)
8,COC(=O)c1ccccc1NC(=O)c1ccccc1NS(C)(=O)=O,4.54% (inactive)
9,C/C(CC(=O)Nc1ccc(N(C)C)cc1)=N\NC(=O)c1ccccc1F,87.2% (active)
10,O=C(CCCOc1ccccc1)NNC(=O)c1ccc(Cl)cc1,3.44% (inactive)
11,O=C(NCc1ccccc1CN1CCCC1)c1cccc(S(=O)(=O)Nc2ccc(F)cc2)c1,-1.54% (inactive)
12,CCC(C)(C)NC(=O)C1c2ccccc2Oc2ccccc21,-6.09% (inactive)
13,Cc1nnsc1C(=O)Nc1cccc(Cl)c1C,-1.48% (inactive)
14,CC(C)n1ncc2c(C(=O)Nc3ccc(CC#N)cc3)cc(C3CC3)nc21,-14.1% (inactive)
15,CC(C)Oc1ccc(C(=O)NCC(=O)Nc2ccc3c(c2)CCC3)cc1,1.47% (inactive)
16,NC(=O)CSc1nnc(NC(=O)c2ccc3ccccc3c2)s1,-2.49% (inactive)
17,COc1ccc(C)cc1NC(=O)CSc1cccc[n+]1[O-],-22.2% (inactive)
18,CC(=O)Nc1ccc(C(=O)NNC(=O)CCCCC(=O)NNC(=O)c2ccc(NC(C)=O)cc2)cc1,-0.231% (inactive)
19,COC(=O)/C=C/C(=O)NCc1ccco1,79.8% (active)
20,Cc1nc2ccccc2n1CC(=O)N/N=C/c1cccnc1,-8.97% (inactive)
21,O=C(c1c(Cl)cccc1Cl)N1CCN(c2cccc3[nH]ccc23)CC1,98.9% (active)
22,O=C(N/N=C/c1ccc2c(c1)OCO2)c1ccc(Cn2cc([N+](=O)[O-])cn2)o1,29.3% (inactive)
